Laboratory results from PubChem BioAssay AID686979 (National Center for Advancing Translational Sciences (NCATS), 2013).
In all, about 420,000 compounds went through this assay and about 50,000 (12%) were called active. A call without a number means that no potency is given here. Inconclusive results (about 26%) are left out. Many of the other results were omitted from the sample, so actives are more common in it than they were. A number with no mark means an inactive call. The call rests on the fitted dose curve; in most records, active means well fitted inhibition curve with a large enough effect; inconclusive means small, poorly fitted or top-dose-only effect; inactive means flat fitted curve, though single readings scatter.

test: qHTS for Inhibitors of human tyrosyl-DNA phosphodiesterase 1 (TDP1): qHTS in cells in presence of CPT; conditions: chicken DT40 Tdp1-/-;hTDP1 cells + 20 nM CPT, ATP luminescence, 48 h; series mostly up to 46.2 µM; further: nearly all actives have a fitted effect of over 55% in size
How it was run: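 Chicken DT40 Tdp1-/- cells stably complemented with human TDP1 were seeded at 400 cells/well in medium containing 20 nM camptothecin, exposed to pin-transferred compounds, and grown at 37 °C for at least 48 hr. Viability was read as ATP luminescence.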
Potency means the concentration at half of the fitted maximal effect.

| SMILES | Potency | activity change, negative = growth inhibition |
| --- | --- | --- |
| CCOC(=O)N1CCN(Cc2nc3cc(NC(C)=O)ccc3n2C)CC1 | inactive | – |
| Cc1cc(S(=O)(=O)N2CCOCC2)ccc1OCC(=O)N1CCOCC1 | inactive | – |
| COc1cc(N2C(=O)CSC2=S)cc(OC)c1OC | inactive | – |
| COC(=O)c1ccc(CN2CCC(CO)(Cc3ccc(OC)cc3)CC2)cc1 | inactive | – |
| CC1CCCN(S(=O)(=O)c2ccc3[nH]c(=O)cc(C(=O)NCCc4ccc(Cl)cc4)c3c2)C1 (stereo not given) | inactive | – |
| CCOc1ccc(NS(=O)(=O)c2ccc(OCC(=O)NCCCOC)cc2)cc1 | inactive | – |
| CC(=O)O[C@H]1c2ccccc2-c2ccccc2[C@@H]1OC(C)=O | inactive | – |
| C[C@@H]1CN([C@H](C)CO)C(=O)CCCn2cc(nn2)CO[C@H]1CN(C)S(C)(=O)=O | inactive | – |
| Cc1ccc(NC(=O)C(C)c2cccc(C(=O)c3ccccc3)c2)cc1 (stereo not given) | 14.6 µM (active) | – |
| CN(C)CCN(C(=O)CN1C(=O)c2ccccc2C1=O)c1nc2cc3c(cc2s1)OCCO3 | inactive | – |
| Cc1ccc(O)c(-c2cc(C(=O)Nc3c(C)n(C)n(-c4ccccc4)c3=O)[nH]n2)c1 | inactive | – |
| C=CCNC(=S)N/N=C/c1ccc(C)s1 | 4.61 µM (active) | – |
| NC(=O)C1CCN(C(=O)COc2cccc3cccnc23)CC1 | inactive | – |
| Cc1cccc(NS(=O)(=O)c2cc(Cl)ccc2Cl)n1 | inactive | – |
| O=C(O)C1CCCN1S(=O)(=O)c1ccc(Br)cc1 (stereo not given) | inactive | – |
| CC(C)CNc1ncnc2c1nnn2C | inactive | – |
| CC(=O)c1ccc(NC(=O)COc2ccccc2-c2nc(-c3ccccc3)no2)cc1 | inactive | – |
| O=C(CC1C(=O)NCCN1CC(c1ccccc1)c1ccccc1)NCC1CCOCC1 (stereo not given) | inactive | – |
| O=C(CSc1nc2ccccc2[nH]1)Nc1nc(-c2ccccc2)c(-c2ccccc2)o1 | inactive | – |
| COc1ccc(Cn2ccn(Cc3cccc(OC)c3)c(=O)c2=O)cc1 | inactive | – |
| CSCCC(NC(=O)COc1ccccc1)C(=O)N1CCN(c2cccc(C(F)(F)F)c2)CC1 (stereo not given) | 16.4 µM (active) | – |
| Cc1ccc2nc(COc3cccc(NC(=O)Nc4ccc(C)c(Cl)c4)c3)cc(=O)n2c1 | inactive | – |
| NC(=O)C1(Nc2ccc(-c3ccccc3)cc2)CCCC1 | inactive | – |
| COc1ccc(NC(=O)CSc2nnc(-c3ccccc3F)n2C2CC2)cc1S(N)(=O)=O | inactive | – |
| Cc1ccccc1NC(=O)NNC(=O)OC(C)(C)C | inactive | – |
| CSc1ncc(C(=O)NCc2ccccc2Cl)c(C(F)(F)F)n1 | inactive | – |
| COc1ccc(N(CC(=O)Nc2cc(OC)cc(OC)c2)S(=O)(=O)c2c(C)n[nH]c2C)cc1 | inactive | – |

| SMILES | Potency | activity change, negative = growth inhibition |
| --- | --- | --- |
| CC1(C)C=Cc2c(ccc(C(=O)/C=C/c3ccccc3)c2O)O1 | 7.94 µM (active) | – |
| CCOC(=O)N1CCC(Nc2c(NCCCN3CCN(c4ccc(OC)cc4)CC3)c(=O)c2=O)CC1 | inactive | – |
| O=C(Nc1ccc(C(=O)O)c(O)c1)c1ccccc1 | inactive | – |
| OCC1(Cc2ccccc2C(F)(F)F)CCN(Cc2ccncc2)CC1 | inactive | – |
| CC(C)Sc1nnc([C@H](Cc2ccccc2)NC(=O)OC(C)(C)C)o1 | inactive | – |
| C/C(=N/NC(=O)CC(=O)N/N=C(\C)c1ccc([N+](=O)[O-])cc1)c1ccc([N+](=O)[O-])cc1 | inactive | – |
| O=C(Nc1ccc2nc3n(c(=O)c2c1)CCCC3)c1ccc(Cl)nc1 | inactive | – |
| Cn1cccc1C(=O)OCC(=O)NCCc1ccccc1 | inactive | – |
| CCn1c(C(C)NC(=O)c2ccc(C)cc2)n[nH]c1=S (stereo not given) | inactive | – |
| COc1ccc2nc(C)cc(Nc3cccc(C(=O)O)c3)c2c1 | inactive | – |
| CCCCC(=O)Nc1c2c(nn1-c1ccc([N+](=O)[O-])cc1)CS(=O)(=O)C2 | inactive | – |
| O=C(COC(=O)c1ccccc1)Nc1cccc(S(=O)(=O)N2CCOCC2)c1 | inactive | – |
| COCCCN(C(=O)CSCc1ccc(C)cc1)c1c(N)n(Cc2ccccc2)c(=O)[nH]c1=O | inactive | – |
| N/C(=N\OC(=O)N1c2ccccc2Sc2ccccc21)c1ccc(Br)cc1 | 20.6 µM (active) | – |
| O=C(COc1ccccc1)Nc1ccc(C(=O)N2CCCC2)cc1 | inactive | – |
| C=CCNC(=O)C1CC2c3ccccc3C1c1ccccc12 (stereo not given) | inactive | – |
| CCOC1CS(=O)(=O)CC1OCC (stereo not given) | inactive | – |
| CCOc1ccc(C(=O)NCC(=O)N2CCCCCCC2)cc1OCC | inactive | – |
| COc1ccc(-n2c(SCC(=O)Nc3ccc(Cl)c(C)c3)nc3n[nH]c(C)c3c2=N)cc1 | 13 µM (active) | – |
| COc1ccc(OC)c(Cc2nnc(CCC(=O)NC3CCCC3)o2)c1 | inactive | – |
| CC1=C(N2CCN(c3ncccn3)CC2)CCC1=O | inactive | – |
| Cc1cccc(S(=O)(=O)N(C)C[C@@H]2OCc3cnnn3CCCC(=O)N([C@H](C)CO)C[C@@H]2C)c1 | inactive | – |
| CC1(C)CC2CC(C)(CN2c2ncnc3ccc(Br)cc23)C1 (stereo not given) | 5.17 µM (active) | – |
| CSC1=N/C(=C\C=C\c2cccs2)C(=O)S1 | 14.6 µM (active) | – |
| CSc1ccc(CNC(=O)C2(C)CCCN2C)cc1 (stereo not given) | inactive | – |
| CCCCN(CC)C(=O)C1CCCN(S(=O)(=O)c2cccc3nsnc23)C1 (stereo not given) | 25.9 µM (active) | – |
| CC(C)(C)NC(=O)CN1CCC(NC(=O)C23CC4CC(CC(C4)C2)C3)CC1 | inactive | – |

| SMILES | Potency | activity change, negative = growth inhibition |
| --- | --- | --- |
| CN(Cc1ccccc1)c1ccc(-c2nc(-c3ccccc3)no2)cc1[N+](=O)[O-] | inactive | – |
| CCOC(=O)N1CCN(c2cc(C)c([N+](=O)[O-])cc2F)CC1 | 20.6 µM (active) | – |
| COc1ccc(C(=O)NC2CC2)cc1OC1CCN(Cc2cnn(C)c2)CC1 | inactive | – |
| COc1cccc(Nc2ncccc2C(=O)O)c1 | inactive | – |
| CCOC(=O)c1c(NC(=O)CN2C(=O)NC3(CCC(C)CC3)C2=O)sc(C)c1CC (stereo not given) | inactive | – |
| CCOc1cc(/C=C2/N=C(c3ccc(C(C)(C)C)cc3)OC2=O)cc(Cl)c1OS(C)(=O)=O | 18.4 µM (active) | – |
| Cc1cc(=O)oc2cc(OCC(=O)Nc3nnc(C4CC4)s3)ccc12 | inactive | – |
| COc1ccc(NC(=O)C2CCC(CNC(=O)[C@@H]3Cc4ccccc4CN3)CC2)cc1 (stereo not given in full) | inactive | – |
| Cc1ccccc1OCc1nc2c3cnn(-c4ccccc4F)c3ncn2n1 | inactive | – |
| Oc1ccc(/C=N/NC2=NCCCCC2)c(O)c1 | inactive | – |
| O=C(Nc1ccon1)c1nc[nH]c1C(=O)NCc1ccccc1 | inactive | – |
| O=C(Cc1ccccc1)NNC1CC(=O)N(c2ccc(Br)cc2)C1=O (stereo not given) | inactive | – |
| O=C(Cn1nnc(-c2ccc3c(c2)OCO3)n1)NCc1ccco1 | inactive | – |
| CN(O)C(=S)c1ccccc1 | 0.13 µM (active) | – |
| Cc1cccc(C)c1Nc1c(-c2ccccc2O)nc2ncccn12 | 20.6 µM (active) | – |
| CCOc1ccc(NC(=O)c2ccc(NC(=O)COC(=O)c3ccc(NC(=O)CC#N)cc3)cc2)cc1 | inactive | – |
| C[C@]12C=CC(=O)C=C1CC[C@@H]1[C@@H]2C(=O)C[C@@]2(C)[C@H]1CC[C@]2(O)C(=O)CO | inactive | – |
| COc1ccc(S(=O)(=O)NC(C)c2ccccc2)cc1C(=O)N1CCCCC1 (stereo not given) | inactive | – |
| O=C(Nc1nccs1)C1CCN(S(=O)(=O)c2ccc(Cl)c(C(F)(F)F)c2)CC1 | inactive | – |
| COc1ccc(CNC(=O)CC2Oc3ccc(C)cc3NC2=O)cc1 (stereo not given) | inactive | – |
| NC(=O)N1CCCC1C(=O)Nc1ccc(Cl)c(Cl)c1 (stereo not given) | inactive | – |
| COc1cccc2cc(-c3nc(Cl)c4c5c(sc4n3)CC(C)CC5)c(=O)oc12 (stereo not given) | inactive | – |
| O=C(NCc1ccc(Cl)cc1)C1CCN(S(=O)(=O)c2cccs2)CC1 | 11.6 µM (active) | – |
| CCC1CN(CCNC(=O)c2ccsc2)Cc2cc(OC)ccc2O1 (stereo not given) | – | 9.24% [at 9.04 µM] |
| O=P(O)(O)C(O)c1ccc2ccccc2c1 (stereo not given) | inactive | – |
| COc1cc(NC(=O)c2ccccc2)c(OC)cc1NC(=O)Cc1ccccc1 | inactive | – |
| CCc1nnc(NC(=O)CCCSc2nc3ccccc3[nH]2)s1 | inactive | – |

| SMILES | Potency | activity change, negative = growth inhibition |
| --- | --- | --- |
| O=C(NCc1cccnc1)c1cccc(-c2cc3ccccc3oc2=O)c1 | inactive | – |
| COc1ccc(Cl)cc1N(CC(=O)N/N=C/c1ccc(OCC(N)=O)cc1)S(C)(=O)=O | inactive | – |
| O=C(Cn1nc(C(=O)O)c2ccccc2c1=O)Nc1ccc(F)cc1 | inactive | – |
| CCc1ccc(S(=O)(=O)c2nnn3c2nc(N2CCN(CC)CC2)c2sccc23)cc1 | inactive | – |
| Cc1[nH]n(-c2cccc(Cl)c2)c(=O)c1-c1ccc(Cl)cc1 | 16.4 µM (active) | – |
| O=C(NCc1ccco1)c1ccc([N+](=O)[O-])cc1Cl | inactive | – |
| CCOC(=O)c1oc2ccc(S(=O)(=O)n3nc(-c4ccccc4OC)cc3N)cc2c1C | 18.4 µM (active) | – |
| Brc1ccc(-c2csc(N/N=C/c3cccnc3)n2)cc1 | inactive | – |
| COc1ccc(C2=NN(C(C)=O)C(c3ccccc3)C2)cc1 (stereo not given) | inactive | – |
| COc1ccc(/C=C(\C#N)c2c[nH]c3ccccc23)cc1 | 1.16 µM (active) | – |
| CC(C)CC(=O)NCC(c1ccc2c(c1)OCO2)N1CCN(c2ccc(F)cc2)CC1 (stereo not given) | 16.4 µM (active) | – |
| O=C1CC(c2ccccc2)C(c2ccccc2)=NN1 (stereo not given) | inactive | – |
| Cc1cc(O)c(C2(O)C(=O)Nc3ccccc32)cc1C (stereo not given) | inactive | – |
| COc1ccc(NC(=O)C2(C)Cc3c(-c4ccc(C(N)=O)cc4)ccnc3O2)cc1 (stereo not given) | inactive | – |
| CC1CCCCC1NC(=O)/C(C#N)=C/C=C/c1ccccc1[N+](=O)[O-] (stereo not given) | 10.3 µM (active) | – |
| CCC(CO)Oc1cc(NC(=O)c2cccc(F)c2)c2ncn(C(C)C)c2c1 (stereo not given) | inactive | – |
| CC(=O)c1sc(N)nc1C | inactive | – |
| O=S(=O)(Nc1ccc(-c2ccc(N3CCOCC3)nn2)cc1)c1cc(Cl)ccc1Cl | inactive | – |
| CCCCN(CC)CCCNC(=O)c1nn(C)c2c1CSc1ccccc1-2 | 25.9 µM (active) | – |
| Cc1c(CCNC(=O)c2ccc(C(F)(F)F)cc2)sc2nc(-c3ccc(F)cc3)nn12 | inactive | – |
| Nc1cc(=O)n(Cc2ccccc2)c(=O)n1Cc1ccccc1 | inactive | – |
| Clc1ccc(C[n+]2cc(-c3ccccc3)n3c2CCC3)cc1 | 2.91 µM (active) | – |
| COc1ccc(NC(=O)CN(C)C(=O)c2cc(C)oc2C)cc1 | inactive | – |
| Cc1ccc(CC(=O)N(C)CC(=O)N(CC(C)C)c2c(N)n(CC(C)C)c(=O)[nH]c2=O)cc1C | inactive | – |
